Molecules are shown by their SMILES. “And” between values parts separate entries of the source, which are not always exact repeats. Equal values may be shown once. Compounds without any hit were thinned out: in the full panel of roughly 83,000, 20% have a hit.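 96-well plates, one dose, 48 hours. Percent growth reported; active if below 10.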 Values without a mark were called inactive. The source made the active and inactive calls.

The test system of the experiment is HL-60(TB) leukemia. The experiment can be described thus: NCI-60 one-dose screen, 48 h (100 = growth as untreated, 0 = no growth, -100 = all killed). The conditions noted are these: 10 µM unless noted.
Regarding `COc1cc2cc(Oc3ccc(NC(=O)Nc4ccc(Cl)c(Cl)c4)cc3)c(C)nc2cc1OCCN1CCOCC1`, the growth is 97.9%.
Then `N#Cc1ccc2c(c1)C(=O)c1c-2n(CCCN)c(=O)c2cc([N+](=O)[O-])ccc12`, with -91.8% (active).
Then `COC(=O)/C=C/c1cc(OC)c2c(c1)[C@@H](C(=O)OC)[C@H](c1ccc(OC)c(OC)c1)O2`, with -13.3% (active); and `COC(=O)c1cc(C(=O)OC)cc([N+](=O)[O-])c1`, with 85.8%; and `C/C(=N\O)c1ccc(NC(=O)CSc2nnc(-c3ccccc3)n2-c2ccccc2)cc1`, with 90.4%.
As for `CC(C)C(C)(C)C(=O)C(C)(C)C(C)(C)C`, the growth was 135%.
Then `CN(C)c1ccc(N=Nc2ccccn2)c(O)c1`, with -36.3% (active); and `COc1ccc(-c2ccc(-c3ccc(C(=N)N)s3)s2)cc1`, with -61.1% (active); and `CNC(=O)c1ccccc1Nc1nc(Nc2ccc3c(c2OC)CCC[C@H](N2CCN(CCO)CC2)C3)ncc1Cl`, with -45.7% (active).
Then `COC(=O)CCCNc1c(-c2c(O)c(O)cc3c(O)c(-c4c(C)cc5c(-c6nc7ccccn7c6NCCCC(=O)OC)c(O)c(O)cc5c4O)c(C)cc23)nc2ccccn12`, with 91.7%; and `O=C(Nc1ccc(OS(=O)(=O)c2ccccc2)cc1)C12CC3CC(CC(C3)C1)C2`, with 37.3%.
Then `O=C(CCc1nnc(CN(c2ccccc2)c2ccccc2)o1)c1nc2ccccc2[nH]1`, with 84.1%.
In the case of `CN(C)c1ccc(/C=C/C(=O)c2ccc(-n3cc(CN4CCN(c5cc6c(cc5F)c(=O)c(C(=O)O)cn6C5CC5)CC4)nn3)cc2)cc1`, the growth is 84.6%.
Then `COc1cnc2c(c1)C(=O)c1c-2n(CCCN2CCN(C)CC2)c(=O)c2cc([N+](=O)[O-])ccc12`, with -54% (active).
Then `Nc1nc2c3ccncc3cc(-c3cccc(Cl)c3)c2c2cnccc12`, with 6.71% (active); and `O=C(Nc1cccc(-n2ccc3c(NC(=O)c4ccccc4)nccc32)c1)c1ccc(N2CCOCC2)c(C(F)(F)F)c1`, with -7.22% (active).
Then `Cc1nc(/N=C(\N)NC(=O)Nc2cccc([N+](=O)[O-])c2)sc1C`, with 39.5%; and `NCCSC(c1ccccc1)(c1ccccc1)c1ccccc1`, with -17.3% (active); and `CN1CCN(C(=O)[C@]23CCC(C)(C)C[C@@H]2C2=CC[C@@H]4[C@@]5(C)Cc6c([nH]c7ccccc67)C(C)(C)[C@@H]5CC[C@@]4(C)[C@]2(C)CC3)CC1`, with 76.7%.
As for `O=C1C[C@@H]2/C(=C(O)\C=C\c3ccccc3)C(=O)C=C[C@@H]2O1`, the growth was 13.3%.
Then `CCCCN(CCCC)CC(C)(C)C(O)c1ccc(OC)c2ccccc12` (stereo not given), with 56.3%.
With `CCN(CC)CCCOc1ccc2c(c1)O/C(=C\c1cccc(OC)c1)C2=O`, the growth was 97.4%.
Then `O=S(=O)(c1ccc(N/N=C\c2ccccc2)cc1)c1ccc(N/N=C/c2ccccc2)cc1`, with 94.8%; and `CC(=O)OCc1nc(C#N)c(N(C)C)o1`, with 97.5%; and `CC(=Nc1ccccc1)C1=C(O)C(Cc2ccc(O)cc2)NC1=O` (stereo not given), with -51.5% (active).
Then `COc1cc(C(=O)/C=C/c2c[nH]c3ccccc23)cc(OC)c1OC`, with -12% (active); and `O=c1ssc(Cl)c1-c1ccccc1`, with 48%.
Then `Cc1nc(Nc2ccccn2)sc1C(=O)/C=C/c1ccc(Cl)cc1`, with -38.8% (active).
In the case of `Cc1cc(NC(=O)CSCC(=O)O)no1`, the growth was 88.9%.
Then `O=C1OC(c2ccccc2)=N/C1=C\c1ccccc1`, with 113%.
For the molecule `CCN(CC)c1nc(SCc2ccccc2Cl)ncc1C`, the growth was 89.7%.
Then `Cc1cc(Cl)nc(N(CCNc2ccnc3cc(Cl)ccc23)Cc2ccco2)n1`, with -47.7% (active).
For the molecule `CCOC(=O)C1=C(C)NC(C)=C(C(=O)OCC)C1`, the growth was 110% and 102%.
On to `CCCCC[C@@H]1Cc2cc(O)c(C(=O)O)c3c2[C@H](C[C@]2(OC[C@@H](CC(=O)[C@@](C)(CC)C(=O)OC)[C@@H]2C)O3)O1`, for which the growth was 116%.
Then `COc1ccc2c(c1)C(=O)c1c-2c(OCCN(C)C)nc2cc(OC)c(OC)cc12`, with 89.9%; and `CN1CCN(Cc2ccc(NC(=O)c3nc4ccc5[nH]ncc5c4c4c3CCC4)cc2C(F)(F)F)CC1`, with -59.1% (active).
Take `Cc1ccc(C=C2C(Cl)=C(Cl)C(Cl)=C2Cl)cc1`: the growth was 7.68% (active).
Then `CCCCCCN1C(=O)C2=C(c3ccc(Cl)cc3)Nc3c(c(C)nn3-c3ccccc3)C2c2ccccc21` (stereo not given), with 102%; and `c1cc(N2CCCC2)c2nc(-c3[nH]ncc3Nc3ncnc4[nH]ccc34)[nH]c2c1`, with -15.9% (active); and `O=c1c2cc(F)ccc2sc2c(Nc3ccncc3)nc3ccccc3c12`, with 6.35% (active).

The record behind these values is PubChem BioAssay (NCI).
